# Marburg entry inh: blocks Marburg virus binding to or entry into cells. 1.8% of 300,000 active. AID 540276. Marburg virus pseudotyped entry inhibition, cell reporter. Potency, µM (highest dose often 37.8 µM), hits mostly inhibitors; calls by dose curve; tested in HEK293 cells
# HCV inhibitor: blocks hepatitis C virus | Huh7.5.1 HCVcc-Cre infection, luciferase reporter, 44 h | Potency, µM (highest dose often 41.8 µM), most hits filed as inhibitors | 3.4% of 340,000 active | AID 651820; active = well fitted inhibition curve with a large enough effect; inconclusive = small, poorly fitted or top-dose-only effect, or another doubt; inactive = no such curve, though single readings can be large or run the other way
#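 Seed cells (1,000/well) for 4 h; treat with compound and infect with HCVcc-Cre, moi about 0.5. Incubate 44 h, then detect luciferase activity.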
# LASV entry inh: blocks Lassa virus binding to or entry into cells | Potency, µM (top dose mostly 37.9 µM), actives largely listed as inhibitors | Lassa virus pseudotype entry inhibition, cell reporter | 1.2% of 300,000 active | AID 540256; calls by dose curve; tested in HEK293 cells; note: nearly all actives have a fitted effect of over 50% in size
# Vaccinia mCherry: inhibitors of vaccinia virus infection (mCherry reporter signal); Vaccinia virus mCherry reporter infection, fluorescence; 0.63% of 310,000 active; Potency, µM (highest dose often 36.5 µM), usual class: inhibitors; calls by dose curve; tested in A549 cells; note: nearly all actives have a fitted effect of over 35% in size
# Vaccinia Venus: vaccinia inhibition (Venus reporter); Vaccinia virus Venus reporter expression, fluorescence; Potency, µM (highest dose often 36.5 µM), actives largely listed as inhibitors; 0.46% of 330,000 active; AID 720580; calls by dose curve; tested in A549 cells; note: nearly all actives have a fitted effect of over 30% in size
# HCMV inh: inhibitors of human cytomegalovirus; 4.5% of 410,000 active; AID 1259415; activity change, negative = inhibition, % at 57.5 µM; HFF cells, HCMV-luciferase reporter, 72 h; hits give low values; in the data active = activity change below about -60%; inconclusive = no clear call, values can overlap the other calls; inactive = above about -39%
#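 Screen run at 2 compound doses on HFFs infected with reporter HCMV, MOI 1 PFU/cell. Luciferase activity from cell lysates at 72 h post infection gave inhibition relative to buffer-only and Salinomycin wells.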
# Hits are given with their value; 0 = inactive; ? = inconclusive; - = no result given; + = active, no number; ! = not active in a repeat; [ ] = remark or other dose. Sampled rows, rich in hits. Any-hit rate of the full collection: about 7.8%.
SMILES,Marburg entry inh,HCV inhibitor,LASV entry inh,Vaccinia mCherry,Vaccinia Venus,HCMV inh
O=C(CCS(=O)(=O)c1ccc(F)cc1)Nc1nc(-c2ccccn2)cs1,-,0,-,-,-,-106
CC1CCN(C(=O)c2ccccc2NC(=O)c2nsc3ccccc23)CC1,-,-,0,0,0,0
Clc1ccc(CNc2ncnc3[nH]ncc23)cc1Cl,3.98µM,0,7.08µM,11.2µM,10µM,0
Cc1c(OCc2ccccc2)c(=O)ccn1Cc1ccc(F)cc1,?,1.8µM,0,0,0,0
O=C1C=C(N2CCOCC2)c2ccccc2C1=O,2.5µM,?,?,?,11µM,-97
CCCCC(=O)N1c2ccccc2C(C)(c2ccccc2)CC1(C)C (stereo not drawn),0,-,?,0,0,0
Cc1cc(/C=N/NC(=O)CC#N)c(C)n1-c1ccc([N+](=O)[O-])cc1,0,0,0,0,0,-91.1
O=C(CCCN1C(=O)/C(=C/c2ccccc2Cl)SC1=S)NNC(=O)c1ccccc1,?,0,?,?,?,?
CC1(C(=O)NCc2ccccc2)Cc2c(-c3ccc4c(c3)OCO4)ccnc2O1 (stereo not drawn),-,-,-,0,0,-81
Cc1ccc(CNC(=O)CSc2c(C(C)C)cnc3c2c(=O)n(C)c(=O)n3C)cc1,-,-,0,0,0,0
O=C(NCc1ccccn1)c1cnn(-c2ncc3c(n2)-c2ccccc2CC3)c1C1CC1,-,-,-,0,0,-
CCN1CCN(CCCNC(=O)C2c3ccccc3C(=O)N(c3ccc(OC)cc3)C2c2ccc(OC)cc2)CC1 (stereo not drawn),?,0,0,0,0,-62
COc1ccc(Cn2ccc3nc(C)c(C(=O)NCc4ccc(C)cc4)cc3c2=O)cc1,-,-,0,0,0,0
Cc1cc(C(=O)NC2CCCc3c2cnn3-c2cccc(C)c2C)no1 (stereo not drawn),?,11µM,?,?,0,-97
CCCNC(=O)c1onc(CSc2ccc(F)c(F)c2)c1C(=O)NCCC,-,?,-,0,0,0
Cc1nc2cc(NC(=O)[C@@H]3C[C@@H](Sc4ccccn4)CN3Cc3cccc(Cl)c3)ccc2s1,-,-,-,0,0,-
CCN(CC)c1ccccc1/C=C/[n+]1ccc(CCCCI)c2ccccc21,-,-,-,0,0,-
COc1ccc(-n2nc3c(c2NC(=O)C(=O)N2CCN(C)CC2)CSC3)cc1,-,-,0,0,0,0
CCC(=O)Nc1cccc(C(=O)/C=C/c2cc(Br)ccc2OC)c1,?,11.2µM,11.2µM,?,?,-104.0
O=S(=O)(NCc1ccncc1)c1ccc(F)c(F)c1,-,-,-,?,0,?
N#C/C(=C\c1cn(Cc2ccccc2)c2ccccc12)C(=O)NCc1ccco1,0,?,0,0,0,0
CCc1cc2c(NCc3ccccc3)nc(C)nc2s1,-,7.94µM,-,-,-,-83.9
CCCCc1nc2ccccc2c(NC(=O)CNC(C)(C)C)c1CCC,0,?,0,0,0,0
Cc1ccc(C(=O)C2CCN(CC(=O)N3CCN(c4ccc(F)cc4)CC3)CC2)cc1,?,0,0,0,0,-70
Cc1ccc(N(CCCCN2C(=O)c3ccccc3C2=O)C(=O)c2cccs2)cc1,?,0,?,0,0,-83.4
SMILES,Marburg entry inh,HCV inhibitor,LASV entry inh,Vaccinia mCherry,Vaccinia Venus,HCMV inh
COCCn1c(C)cc(C(=O)COC(=O)c2c(C)nn(Cc3ccccc3)c2C)c1C,?,?,7.08µM,?,0,0
Cc1nnc(SCC(=O)N2c3ccccc3C(C)(c3ccccc3)CC2(C)C)s1 (stereo not drawn),?,?,?,?,?,-62.0
O=C(c1ccc(Cl)cc1)c1c[nH]c(C(=O)NNc2ccccc2)c1,?,?,14µM,?,0,0
Cc1cccc(NC(=O)N2CCN(C(=O)c3nsc4ccccc34)CC2)c1C,-,-,0,0,0,+
CNC(=O)CN(c1ccc(C23CC4CC(CC(C4)C2)C3)cc1)S(C)(=O)=O,?,0,0,0,0,-60
CCN1C(=O)C(Cc2nc3ccccc3c(=O)n2-c2ccc(OC)cc2)c2cc(C)ccc21 (stereo not drawn),0,-,0,0,0,0
COc1cc(C2CC(=O)c3cnc(N4CCN(Cc5ccccc5)CC4)nc3C2)cc(OC)c1OC (stereo not drawn),?,?,23µM,?,0,0
COc1ccc(/C=N\NC(=O)c2ccccc2OC)cc1COc1c(F)c(F)c(F)c(F)c1F,?,?,0,0,0,0
COc1ccc(N(CC(=O)N/N=C/c2cccs2)S(=O)(=O)c2ccccc2)cc1,0,?,?,0,0,-67
N#Cc1c(-c2ccc(Cl)cc2)n(O)c2ccccc12,8.9µM,?,13µM,?,?,-
COc1ccc2[nH]c(C)c(CCN(Cc3cccs3)C(=S)Nc3ccc(F)cc3)c2c1,-,11µM,-,?,0,-
Cc1cc(C)c(C)c(S(=O)(=O)NCc2ccncc2)c1C,?,7.1µM,?,0,0,-68
Cc1ccc2c(c1)Oc1ccc(NC(=O)CCl)cc1C(=O)N2,?,?,?,0,0,-88
NC(Cc1ccc(C(F)(F)F)cc1)c1csc(Nc2ccc(C(=O)c3ccccc3)cc2)n1 (stereo not drawn),-,-,-,?,?,-63
CC(C)(C)c1ccc(N/N=C(\C#N)S(=O)(=O)C(C)(C)C)cc1,10µM,?,?,0,0,?
N#Cc1c(N2CCCC(O)C2)nc(N)c2c(N)nc3c(c12)CC(=O)N3C12CC3CC(CC(C3)C1)C2 (stereo not drawn),?,4µM,8.2µM,-,-,0
CO[C@@H]1c2ccccc2[C@H]2C(C(=O)O)c3c(n(C)c4ccccc34)[C@H]2[C@H]1C (stereo partly drawn),0,-,-,-,-,-
CCOc1cccc(N2CCN(CCNC(=O)Nc3ccc(C)cc3)CC2)c1C,-,12.6µM,-,-,-,0
CCc1ccc(N/C(SCc2cccc(F)c2)=C(/C#N)C(=O)NCc2ccco2)cc1,21µM,0,?,-,-,0
CCOC(=O)c1c(NC(=O)CSc2nnc3c(n2)[nH]c2ccc(F)cc23)sc(C(C)=O)c1C,0,?,0,-,-,0
CN(C)c1cccc(C(=O)N[C@H]2CC[C@@]34CCCN3C(=O)CCC[C@H]4[C@H]2Cc2ccccc2)c1,-,-,-,-,-,0
COc1ccc(Cl)cc1N1C(=O)[C@@H]2C[C@H]1CN2Cc1nc2ccccc2nc1C,-,-,-,0,0,-
CCCC1=Nc2cc(C(=O)NCc3ccc(OC)cc3)ccc2Sc2ccc(C)cc21,?,-,?,?,0,0
CC(C)(C)N(NC(=O)Nc1ccc(Cl)c(Cl)c1)C(=O)c1ccccc1,?,?,?,0[1.46 µM],13µM,-80
O=C(C[n+]1ccn(-c2ccccc2)c1)c1ccc([N+](=O)[O-])cc1,-,?,-,-,-,-63
SMILES,Marburg entry inh,HCV inhibitor,LASV entry inh,Vaccinia mCherry,Vaccinia Venus,HCMV inh
O=C(c1cnc(Cl)c(Cl)c1)N1CCN(S(=O)(=O)c2ccc3ccccc3c2)CC1,?,11µM,0,0,0,0
Cc1ccc2occ(-c3cc(-c4ccccc4)nc4c3COc3ccccc3-4)c(=O)c2c1,0,-,0,0,0,0
Cc1nn(CC(=O)N2c3ccccc3NC(=O)C2(C)C)c(C)c1[N+](=O)[O-],-,0,-,0,0,-81.8
Cc1ccc(/C(C#N)=C\c2cn(C)c3ccccc23)cc1,0,6.3µM,-,-,-,-
O=C(NCc1ccc(F)c(F)c1)c1cnc(N2CCN(Cc3ccccc3)C2=O)s1,-,-,-,-,-,0
Cc1ccc2oc(C(=O)Nc3nnc(C)s3)c(C)c2c1,0,0,?,0,0,0
O=C(CN1CCCC1)Nc1nc(-c2ccc(Cl)cc2)cs1,-,-,-,0,0,-
